# About 83,000 compounds went through this panel and 20% of them were active in at least one assay; those are over-represented in the sample as a whole.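 Cell lines were cultured in 96-well plates, exposed to a single compound concentration, and assessed for percent growth 48 hours later.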 Active and inactive are the calls of the source. The calls were made as follows: active = growth percent below 10; inactive = the rest.
# Tested on: HCT-15 colon
# Assay: NCI-60 one-dose screen, 48 h (100 = growth as untreated, 0 = no growth, -100 = all killed)
# Conditions: 10 µM unless noted
row,SMILES,growth
1,CC(C)C[C@H](NC(=O)/C=C/Cn1ccc2ccccc2c1=O)B(O)O,67.5% (inactive)
2,COc1ccc(N2CCN(CC(=O)N3CCN(c4nnc(-c5ccccc5)c(-c5ccccc5)n4)CC3)CC2)cc1,35.9% (inactive)
3,O=C(COc1ccc(/C=C2\Cc3ccccc3C2=O)cc1)c1ccc(Cl)cc1,96.1% (inactive)

# Tested on: HT29 colon
# Assay: as above
# Conditions: 10 µM unless noted
row,SMILES,growth
1,Cc1cc2c(cc1C)[n+](Cc1ccc3ccccc3n1)cn2Cc1ccc2ccccc2n1,-14.5% (active)
2,CCOC(=O)c1sc(NC(=O)COc2cccc(/C=C3\Cc4ccc(Cl)cc4C3=O)c2)nc1C,118% (inactive)
3,COc1ccc(/C=C/C(=O)c2cccc(NS(C)(=O)=O)c2)cc1,49.1% (inactive)
4,CCOc1cc(/C=C/C(=O)CC(=O)/C=C/c2ccc(OC(=O)CNCCN(CC)CC)c(OCC)c2)ccc1OC(=O)CNCCN(CC)CC,-88% (active)
5,CC[C@@H](c1ccc(O)c(O)c1)[C@@H](CC)c1ccc(O)c(O)c1,95.4% (inactive)
6,CCCCCc1c(C)[nH]c(/C=C2\N=C(c3ccc[nH]3)C=C2Oc2ccc(Cl)cc2)c1C,0.582% [100 µM] (active)
7,O=C(O)C1CCN(S(=O)(=O)c2ccc(-c3ccccc3)cc2)CC1,111% (inactive)
8,CCCCCN1C(=O)CCC1=O,102% (inactive)
9,O=C(O)c1ccc(CNS(=O)(=O)c2ccc3ccccc3c2)cc1,102% (inactive)
10,COc1cc(-c2nc3sc4c(c3c(=O)[nH]2)CCCCCC4)cc(OC)c1OC,10.5% (inactive)
11,C/C(=C\CCc1ccoc1)CC/C=C(\C)CCCNc1ccc(F)cc1,78.8% (inactive)
12,COc1ccc2nc(N/N=C(\C)c3ccccn3)cc(C)c2c1,-45.5% (active)
13,C/C(=C\CCc1ccoc1)CC/C=C(\C)CCCC1COC(=O)C1 (configuration not stated),113% (inactive)
14,O=C(CNC(=O)c1cccc2ccccc12)Nc1ccccc1Cc1ccccc1,4.74% [5 µM] (active)
15,NS(=O)(=O)c1ccc(-n2ncc3c(NC4CCCCC4)ncnc32)cc1,81.9% (inactive)
16,COc1cc(/C=C/C(=O)CC(=O)/C=C/c2ccc(OC(=O)CCNC34CC5CC(CC(C5)C3)C4)c(OC)c2)ccc1OC(=O)CCNC12CC3CC(CC(C3)C1)C2,-70.6% (active)
17,C/C(=C\CCc1ccoc1)CC/C=C(\C)CCCN1CCSCC1,45.8% (inactive)
18,COC(=O)[C@H]1[C@H]2C[C@@H]3c4[nH]c5cc(OC)ccc5c4CCN3C[C@H]2C[C@@H](OC(=O)/C=C/c2cc(OC)c(OC)c(OC)c2)[C@@H]1OC,-66.1% (active)
19,Cc1c2oc3c(C)ccc(C(=O)OC(C)C4NC(=O)C(C(C)C)N(C)C(=O)CN(C)C(=O)C5CCCN5C(=O)C(C(C)C)NC4=O)c3nc-2c(C(=O)OC(C)C2NC(=O)C(C(C)C)N(C)C(=O)CN(C)C(=O)C3CCCN3C(=O)C(C(C)C)NC2=O)c(N)c1=O (configuration not stated),-29.2% (active)
20,CC(C)=CCCC(C)c1ccc(C)c2c1OCN(CC1CCNCC1)C2 (configuration not stated),-68.5% (active)

row,SMILES,growth
1,Oc1ccccc1/C=N/N1CCCCCC1,97.6% (inactive)
2,CC[n+]1c(/C=C/c2ccc(N3CCCC3)cc2)cccc1/C=C/c1ccc(N2CCCC2)cc1,-82.9% (active)
3,O=C1Nc2ccc(C(=O)O)c(O)c2C1=O,117% (inactive)
4,CSc1nc2nc3c(c(-c4ccc(C)cc4)c2c(=O)[nH]1)CN(C)C/C3=C\c1ccc(C)cc1,103% (inactive)
5,O=C(/C=C/c1cccc(O)c1)c1cccc(-n2cc(-c3ccccc3)[nH]c2=O)c1,9.73% (active)
6,O=[N+]([O-])c1cc([N+](=O)[O-])c(N2CCCC2)cc1NN=C(c1ccc(O)cc1)c1ccc(O)cc1,78.2% (inactive)
7,CC1=C([Se]CC(OC(=O)[C@@H](CSSC(C)(C)C)NC(=O)C(C)(C)C)C(=O)NCCCCCC(=O)OCc2ccccc2)C(=O)c2ccccc2C1=O (some centres not stated),-29.5% (active)
8,C[N+]1(C)C2CC[C@@H]1CC(OC(=O)C(O)c1ccccc1)C2 (some centres not stated),103% (inactive)
9,O=C(O)CNC(=O)C1(N2C(=O)c3ccccc3C2=O)CCCC1,105% (inactive)
10,c1ccc(COc2ccc(Nc3ncnc4c3cnn4-c3ccccc3)cc2)cc1,116% (inactive)
11,Nc1ccccc1-c1ccn[nH]1,106% (inactive)
12,C/C(=C\CCc1ccoc1)CC/C=C(\C)CCCN1CCOCC1,22.7% (inactive)
13,O=C(NC1CCCCC1)c1ccc(Nc2ncnc3c2cnn3-c2ccccc2)cc1,70.2% (inactive)
14,Cc1ccc(-c2csc(N)n2)cc1,93.6% (inactive)
15,COC(=O)C1(NC(=O)CNC(=O)OCc2ccccc2)CCCC1,108% (inactive)
16,C[C@]12CC[C@H](O)CC1=CC[C@@H]1[C@@H]2CC[C@]2(C)C(c3cccnc3)=CC[C@@H]12,24% (inactive)
17,CC(C)C[C@H](NC(=O)/C=C/Cn1ccc2ccccc2c1=O)B(O)O,8.43% (active)
18,COc1ccc(N2CCN(CC(=O)N3CCN(c4nnc(-c5ccccc5)c(-c5ccccc5)n4)CC3)CC2)cc1,26.1% (inactive)
19,O=C(COc1ccc(/C=C2\Cc3ccccc3C2=O)cc1)c1ccc(Cl)cc1,109% (inactive)
